Screening data as filed in PubChem BioAssay.
ARNT-TACC3 inh = disruptors of human ARNT/TACC3 interaction | Q9Y6A5 | AlphaScreen His-ARNT PAS-B/GST-TACC3 binding, luminescence; TACC3 fragment carries E629A point mutation | inhibition, % at 9.99 µM | 390,000 compounds, 0.66% hits | AID 623870;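 active means mean inhibition of replicates at least 50% and at least half of replicates each reaching 50%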
CendR NRP1 mod = alters CendR peptide binding to human NRP-1 | O14786 | FAM-RPARPAR peptide binding to NRP-1, fluorescence polarization | inhibition, % at 25 µM | 360,000 compounds, 0.85% hits | AID 602438;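 active means inhibition or corrected inhibition above about 18%, plus a signal ratio from 0.5 to 1.5, limit read from the data, passing the limit was not always enough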
Target sequence (O14786 whole entry, looked up): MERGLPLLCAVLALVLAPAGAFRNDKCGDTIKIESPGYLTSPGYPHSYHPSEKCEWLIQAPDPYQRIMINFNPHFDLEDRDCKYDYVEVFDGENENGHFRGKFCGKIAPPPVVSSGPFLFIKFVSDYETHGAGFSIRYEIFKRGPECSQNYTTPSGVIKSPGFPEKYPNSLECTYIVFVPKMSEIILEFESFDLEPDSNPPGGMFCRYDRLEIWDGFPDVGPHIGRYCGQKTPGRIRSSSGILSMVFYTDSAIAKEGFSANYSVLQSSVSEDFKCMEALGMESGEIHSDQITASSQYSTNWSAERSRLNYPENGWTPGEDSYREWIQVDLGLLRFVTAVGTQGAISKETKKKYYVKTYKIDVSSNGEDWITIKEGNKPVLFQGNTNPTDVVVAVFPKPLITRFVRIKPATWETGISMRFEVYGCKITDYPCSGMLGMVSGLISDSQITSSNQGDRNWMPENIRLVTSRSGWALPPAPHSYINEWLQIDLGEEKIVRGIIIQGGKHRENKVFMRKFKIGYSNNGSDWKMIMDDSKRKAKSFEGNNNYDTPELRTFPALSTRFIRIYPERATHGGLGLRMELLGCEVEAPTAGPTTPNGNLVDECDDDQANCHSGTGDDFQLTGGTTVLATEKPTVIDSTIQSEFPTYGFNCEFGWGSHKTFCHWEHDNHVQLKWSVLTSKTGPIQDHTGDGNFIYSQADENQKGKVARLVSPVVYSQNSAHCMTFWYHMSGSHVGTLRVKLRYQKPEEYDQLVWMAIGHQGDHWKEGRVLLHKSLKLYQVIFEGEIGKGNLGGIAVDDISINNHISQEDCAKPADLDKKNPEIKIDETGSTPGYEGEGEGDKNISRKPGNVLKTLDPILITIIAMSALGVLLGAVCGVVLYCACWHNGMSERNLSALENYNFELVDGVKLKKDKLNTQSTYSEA
iPSC survival up = enhancers of human iPSC single-cell survival; survival enhancement, % at 20 µM; AID 602274; 360,000 compounds, 0.044% hits; hiPSC single-cell survival, ATPlite luminescence; 100% = ROCK inhibitor wells, 0% = DMSO; in the data active means survival enhancement above about 18%;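 further: cells exposed to compounds for 16 hours before the ATP read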
ABCB6 inh 2 = inhibitors of human ABC transporter ABCB6; Q9NP58; K562-ABCB6 porphyrin accumulation, flow cytometry, 1 h; hits give low values; fluorescence ratio to DMSO, % at 10 µM; 360,000 compounds, 0.19% hits;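 active means fluorescence ratio to DMSO below 75%, the collection mean minus 3 SD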;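 further: signal is porphyrin accumulated inside mitochondria; lower ratio means ABCB6 inhibition with less porphyrin fluorescence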
GSIS activator = GLuc luminescence reporter in INS-1E cells, primary screen for activators of glucose-dependent secretion of insulin; INS-1E GLuc reporter insulin secretion, 2-3 h; activation, % at 16.6 µM; 370,000 compounds, 0.61% hits;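 active means lowest replicate activation of at least 40%, so every replicate reaches that level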
A number is an active result; i = inactive; nt = no result given. Sampled rows, rich in hits. Any-hit rate of the full collection: about 1.8%.

SMILES | ARNT-TACC3 inh | CendR NRP1 mod | iPSC survival up | ABCB6 inh 2 | GSIS activator
COc1ccc2c3c(n(C)c2c1)[C@H](CO)N(CC1CC1)CC31CN(C(=O)c2ccc(F)cc2)C1 | nt | nt | nt | nt | i
Oc1cc(NCCc2cccnc2)cc2cccnc12 | 73 | i | i | i | i
Clc1ccc(/C=N/c2c(-c3ccco3)nc3ccccn23)cc1 | i | 36.5 | i | i | nt
Cc1ccccc1NC(=O)COC(=O)/C=C/c1cn(-c2ccccc2)nc1-c1cccnc1 | i | i | i | i | i
CC1(C)CC(=O)C2=C(C1)OC(N)=C(C#N)C2c1ccccc1 (centres undefined) | i | i | i | i | i
COc1ccc(/C(C)=N/Nc2ccc(C(=O)O)cc2)cc1OC | i | i | i | i | 63
CCNC(=O)Nc1ccc2c(c1)C(=O)N(C)[C@H]1CC[C@H](CC(=O)NCCN3CCCC3)O[C@@H]1CO2 | i | nt | nt | nt | i
O=C(Cn1cccc1C(=O)c1ccccc1)NCCCc1ccccc1 | i | i | i | i | i
COc1ccc(Nc2cc(C)nc3ccccc23)cc1 | i | i | i | i | 42.1
CC(C)C[C@H](NC(=O)c1[nH]cnc1C(=O)N[C@@H](C)c1ccccc1)C(=O)OC(C)(C)C | i | i | i | i | 88.3
Cc1ccc(CNc2ccc3c(c2)OCO3)cc1 | i | i | i | i | nt
C[C@@H]1CN([C@@H](C)CO)C(=O)c2cc(Br)cnc2O[C@@H]1CN(C)C(=O)c1ccccc1 | i | nt | nt | nt | i
COCCn1c(=O)[nH]c2cc(C(=O)Nc3cc(OC)c(OC)c(OC)c3)ccc2c1=O | i | i | i | i | 46.9
Cc1c(N=NC2=C(O)CC(C)(C)CC2=O)c(=O)n(-c2ccccc2)n1C | 60.8 | i | i | i | i
Oc1cc(-c2ccc(N3CCCCC3)nc2)cc2cccnc12 | i | i | i | i | nt
COc1ccc(C(=O)Nc2ccccc2C(=O)NCc2cccnc2)cc1OC | i | i | i | i | 41
CC1CCC(NC(=O)CSc2nncn2C)CC1 (centres undefined) | i | 23 | i | i | i
COc1ccccc1CNC(=O)C1CCN(S(=O)(=O)c2cccc([N+](=O)[O-])c2)CC1 | i | i | i | i | i
O=C1CCCN1CCCNC(=S)Nc1ccc(Cl)cc1Cl | i | 40 | i | i | i
COC(=O)C1CC2(C(=O)OC)CC(C(=O)OC)(CC(C(=O)OC)C2=O)C1=O (centres undefined) | i | 26 | i | i | i
CCOC(=O)N1CCN(C(=O)C2CCN(S(=O)(=O)c3ccc(OC)cc3)CC2)CC1 | i | i | i | i | i
CCOC(=O)CN1C(=O)N[C@@H](c2ccccc2)[C@H](C(C)=O)[C@H]1C | i | 25 | i | i | i
COC(=O)C1=C(C)N(Cc2ccccc2C(F)(F)F)C(=NCc2ccc3c(c2)OCO3)NC1c1cccc(Cl)c1 (centres undefined) | nt | nt | nt | nt | i
CCCc1nnc(NC(=O)c2cc3ccccc3o2)s1 | i | i | i | i | i
CN(C)C1=NC[C@H](Cc2ccccc2)N1CC1CCCCC1 | i | i | i | i | i
SMILES | ARNT-TACC3 inh | CendR NRP1 mod | iPSC survival up | ABCB6 inh 2 | GSIS activator
Cc1oc(-c2ccccc2)nc1C(=O)OCC(=O)NCc1ccccc1 | nt | i | i | i | i
Cc1ccccc1CC(=O)Nc1ccc2c(c1)c(=O)n(C)n2-c1cccs1 | nt | 27 | i | i | i
O=c1[nH]c2ccc(N/C(=N/S(=O)(=O)c3ccccc3)c3ccccc3)cc2[nH]1 | i | 21.4 | i | i | i
O=C(CN(c1cccc(Cl)c1)S(=O)(=O)c1ccc(Cl)cc1)NCc1ccccn1 | 47 | i | i | i | nt
COc1ccc(CSc2ncn[nH]2)cc1[N+](=O)[O-] | i | i | i | i | 61
C[C@@H]1CN([C@H](C)CO)S(=O)(=O)c2ccc(-c3ccc(F)cc3)cc2O[C@@H]1CN(C)C(=O)Nc1ccc(F)cc1 | nt | nt | nt | nt | i
NCC(O)COCCC12CC3CC(CC(C3)C1)C2 (centres undefined) | i | i | i | i | nt
O=C(C[C@@H]1C[C@@H]2c3cc(NC(=O)Cc4ccncc4)ccc3O[C@@H]2[C@H](CO)O1)NCc1ccccn1 | i | nt | nt | nt | i
COCCNC(=O)C[C@@H]1C[C@@H]2c3cc(NC(=O)CN(C)C)ccc3O[C@@H]2[C@@H](CO)O1 | nt | nt | nt | nt | i
